PubChem BioAssay AID1458 (National Center for Advancing Translational Sciences (NCATS), 2008)
The whole screen tested about 210,000 compounds, of which about 5,900 (2.8%) were called active. Another 5% or so got no clear call; they are omitted. Calls come from the whole dose curve; as a rule, active = well fitted activation curve with a large enough effect; inconclusive = small, poorly fitted or top-dose-only effect; inactive = no such curve, though single readings can be large or run the other way. Many of the other results were omitted from the sample, so actives are more common in it than they were.

Experiment: qHTS Assay for Enhancers of SMN2 Splice Variant Expression; note: nearly all actives have a fitted effect of over 55% in size; for activity change, positive = activation: % of control where 0% means no effect
Conditions: HEK293 SMN2-luciferase splicing reporter, luminescence, 30-36 h; series mostly up to 46.1 µM; activity change, positive = activation: at the top concentration
In short: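 HEK293 cells carry an SMN2 minigene-luciferase reporter in which exon 7 inclusion puts luciferase in frame. Cells were seeded at 2000 cells/well, attached for 10-12 hours, then exposed to compounds for 30-36 hours at 37C before ONE-Glo luminescence.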
Potency is the fitted concentration of half-maximal effect.

Compound	Potency	activity change, positive = activation
Cc1cnc(NC(=O)CSc2c(Cl)cccc2Cl)s1	–	-24.3% (inactive)
COc1ccc(-c2csc(NC(=O)COC(=O)Cc3ccc(Cl)cc3Cl)n2)cc1	11.2 µM (active)	–
N#Cc1ccc(OCc2nnc(-c3ccc([N+](=O)[O-])cc3)o2)cc1	–	7.74% (inactive)
Cc1cc2n(n1)C(c1cc(C(C)(C)C)c(O)cc1O)Nc1ccccc1-2 (configuration not stated)	–	-2.87% (inactive)
COc1ccc2c(c1)C(c1cccs1)=NNC(c1cccnc1)=N2	–	-4.02% (inactive)
CSc1ncc(Cl)c(C(=O)Nc2ccc(S(=O)(=O)N3CCCC(C)C3)cc2)n1 (configuration not stated)	–	-9.9% (inactive)
Cc1ccc(S(=O)(=O)N2CCc3cc(C(=O)Nc4ccc(Cl)cc4C)ccc32)cc1	–	-7.76% (inactive)
COC(=O)c1cn(CC(=O)NCc2cccs2)c2ccccc12	22.4 µM (active)	–
CCOc1ccc(S(=O)(=O)Nc2ccc3oc4c(c3c2)CC(C)CC4)cc1 (configuration not stated)	–	-8.65% (inactive)
Cc1ccccc1C(=O)N(Cc1ccc(N(C)C)cc1)CC1CCCO1 (configuration not stated)	–	5.65% (inactive)
CC(=NCC1CCCO1)c1c(O)[nH]c(=O)[nH]c1=O (configuration not stated)	–	-2.32% (inactive)
COc1cc(SC)ccc1C(=O)NCCOc1ccccc1Cl	12.6 µM (active)	–
COc1ccc(-c2csc(Cc3nc(O)cs3)n2)cc1	11.2 µM (active)	–
O=C(Nc1ccc2c(c1)OCCO2)c1ccc(Cl)c(S(=O)(=O)N2CCCCC2)c1	–	-62.2% (inactive)
CCSc1ccccc1C(=O)Nc1ccc2c(c1)OCO2	–	27.2% (inactive)
CC(=O)Nc1ccc(NC(=O)CSc2nnc3c4cc(Br)ccc4n(C)c3n2)cc1	–	3.66% (inactive)
CCn1c(SCC(=O)Nc2nccs2)nnc1-c1ccncc1	–	-5.81% (inactive)
COc1ccccc1NC(=O)c1ccc(C)s1	12.6 µM (active)	–
O=C(CSc1nnc(-c2ccco2)n1Cc1ccccc1)NC(=O)NCc1ccco1	–	-11% (inactive)
Cc1ccccc1CSCC(=O)NC(=O)NC(C)(C)C	–	10.4% (inactive)
Cc1ccc(NC(=S)Nc2ncccc2C)c(C)c1	12.6 µM (active)	–
COCc1nnc(NC(=O)c2ccc3c(c2)OCO3)s1	14.1 µM (active)	–
c1ccc(-c2cn3cccnc3n2)cc1	–	5.81% (inactive)
COc1ccc(C(F)(F)F)cc1NC(=O)c1sc2nc(-c3cccs3)ccc2c1N	–	11% (inactive)
CCOC(=O)c1cc(NC(=O)c2cccnc2)cc(C(=O)OCC)c1	–	12.2% (inactive)
Cc1n[nH]c(=S)n1/N=C/c1ccc(Br)o1	–	2.13% (inactive)

Compound	Potency	activity change, positive = activation
c1ccc(-c2noc(-c3cccs3)n2)nc1	2.82 µM (active)	–
COc1cc(C)c(Cl)cc1S(=O)(=O)n1ccnc1	–	5.31% (inactive)
C/C=C(\C)C(=O)OC1C(OC(=O)C2(C)OC2C)c2cc3ccc(=O)oc3cc2OC1(C)C (configuration not stated)	–	-5.48% (inactive)
CCOc1ccc(S(=O)(=O)c2cn(Cc3ccccc3)c3ccc(OCC)cc3c2=O)cc1	–	1.43% (inactive)
Cc1cc(NC(=O)Nc2ccccc2)n(-c2ccccc2)n1	–	-28% (inactive)
CCOc1cc(C)c(Cl)cc1S(=O)(=O)n1nnc2ccccc21	17.8 µM (active)	–
COc1ccc(Nc2ncc(C(=O)Nc3cc(C)ccc3OC)c3ccccc23)cc1	–	3.77% (inactive)
CCCc1nnc(NC(=O)c2cc(OC)cc(OC)c2)s1	–	0.792% (inactive)
Cc1oc(C)c2c(=O)cc(-c3ccc4c(c3)OCO4)cc(OC(=O)c3ccc(Cl)cc3)c12	–	2.7% (inactive)
COc1ccc(NC(=O)C2CCCN(S(=O)(=O)c3c(C)[nH]c(=O)[nH]c3=O)C2)c(OC)c1 (configuration not stated)	–	7.41% (inactive)
COc1ccc(CCNC(=O)CCCCn2c(=O)c3ccccc3n(Cc3ccccc3)c2=O)cc1OC	–	3.78% (inactive)
CCC1CCCCN1S(=O)(=O)c1ccc(NC(=O)c2cc(=O)c3ccccc3o2)cc1 (configuration not stated)	–	17% (inactive)
C=C(C)CSc1nnc(-c2ccc(C)cc2)n1N	8.91 µM (active)	–
COc1ccc(-c2cc(-c3ccccc3)nc3c2COc2ccc(Cl)cc2-3)cc1	–	2.81% (inactive)
CCc1ccccc1NC(=O)CSc1nnc(-c2ccncc2)o1	–	8.81% (inactive)
O=C(NC1CCN(Cc2ccccc2)CC1)c1ccc(Cn2c(=O)c3ccccc3n(Cc3cccc(F)c3)c2=O)cc1	–	0.0275% (inactive)
COc1cccc2sc(NNC(=O)c3nc4ccccc4s3)nc12	–	-52.6% (inactive)
CCOC(=O)CSc1nc2ccc(C)cc2[nH]1	–	-0.138% (inactive)
COc1ccc2nc(Nc3nc4ccc(NC(C)=O)cc4s3)sc2c1	–	-6.86% (inactive)
Cc1nn(CC(=O)O)c(=O)c2cc3cc(F)ccc3n12	–	-7.09% (inactive)
Cc1ccc2nc(-c3cccc(Br)c3)cc(C(=O)Nn3cnnc3)c2c1	12.6 µM (active)	–
CCCCC(CC)CNC(=O)C1CCN(S(=O)(=O)c2cccc3nsnc23)CC1 (configuration not stated)	–	2.83% (inactive)
c1cnn(-c2cc(N3CCOCC3)ncn2)c1	–	-14% (inactive)
CC(=O)NCCc1nc2cc(NC(=O)c3ccccc3)ccc2n1C	22.4 µM (active)	–
COc1ccc(NC(=O)NC(C)c2c(-n3cccc3)sc(C)c2C)cc1OC (configuration not stated)	–	-12.4% (inactive)
CCCC(=O)Nc1ccc(NC(=O)c2sc3ccccc3c2Cl)cc1	–	7.87% (inactive)
